The whole screen tested about 300,000 compounds, of which about 37,000 (12%) were called active. Cut-off read from the data, not from the text of the source: active = max response mostly above about 13% (no sharp cut-off); inactive = mostly below about 14%. Shown is part of a subset that was picked to be rich in actives.

This assay is described as follows: Cycloheximide Counterscreen for Small Molecule Inhibitors of Shiga Toxin. Note: read at 38.3 µM for the half of the compounds with a filed dose; 0% is about no effect. The settings on record: cell reporter, cycloheximide protein synthesis inhibition counterscreen; hits give high values. For orientation: Counterscreens check selectivity or assay interference.
For `Cc1c(NC(=O)c2cccnc2)c(=O)n(-c2ccccc2)n1C`, the max response was -2.61% (inactive). Turning to `O=C(CSCc1cccs1)N1CCCC1`, the max response was 31.1% (active).

For `O=C(CSc1cccc[n+]1[O-])NCCCc1ccccc1`, the max response was 10.3% (inactive).

Regarding `CCCOc1ccc(C2=CSC3=NCCN23)cc1Cl`, the max response is 1.92% (inactive).

Turning to `NC(N)=Nc1nc2ccc(Br)cc2c(=O)[nH]1`, the max response was 1.64% (inactive). The figure for `COc1ccccc1NC(=O)C1=C(C)Nc2nnnn2C1c1cccc(Br)c1` (configuration not stated) is -5.64% (inactive); for `Cc1ccc(/C=N/NC(=O)CSc2nc3ccccc3o2)cc1` it is 38.7% (active). Take `CN1CCN(c2ccc(S(=O)(=O)N3CCCCC3)cc2NC(=O)Cc2ccccc2F)CC1`: the max response is 0.822% (inactive). As to `COc1ccc(-n2nc(C(=O)NCC(=O)N3CCN(c4ccccc4OC)CC3)c3ccccc3c2=O)c(OC)c1`, the max response was 24.9% (active). The figure for `CCS(=O)(=O)N1Cc2ccccc2CC1C(=O)Nc1ccc(OC)cc1OC` (configuration not stated) is 3.12% (inactive); for `CC(=O)OCC(NC(=O)C(Cc1ccccc1)NC(=O)OC(C)(C)C)C1OC(n2ccc(=O)[nH]c2=O)C(OC(C)=O)C1OC(C)=O` (configuration not stated) it is 10.7% (inactive). For `COc1cc(CNC2CCCCC2)c(Br)cc1OC1CCCC1`, the max response is -7.03% (inactive).

In the case of `Cc1ccc(OCc2cc(C(=O)N(C)CCc3ccccc3)no2)cc1C`, the max response was 62.4% (active). As for `Fc1cc(F)c2nc(N3CCOCC3)sc2c1`, the max response is 36.9% (active). The figure for `Cc1ccc(-n2ncc(C(=O)NC3CC3)c2C2CCN(C(=O)OC(C)(C)C)CC2)c(C)c1` is 5.17% (inactive). Regarding `Cc1ccc(Nc2nc(N)nc(CN3CCN(Cc4ccccc4)CC3)n2)cc1Cl`, the max response was -3.89% (inactive). Turning to `Cc1cnc(NC(=O)C2CCCC2)s1`, the max response is 23.2% (active).

`COc1ccc(C(=O)N(C)CC(O)c2ccccc2)cc1OC1CCN(C(C)=O)CC1` (configuration not stated): the max response was 3.8% (inactive). The figure for `CC1CCCC(C)N1C(=O)CSc1nnnn1C1CCCC1` (configuration not stated) is 25.7% (active). For the compound `Cc1cc(Cl)ccc1NC(=S)N1CCC(C(N)=O)(N2CCCCC2)CC1`, the max response is -2.11% (inactive). Under `O=C(O)c1ccc(NC(=O)c2ccc(COc3ccc(Cl)cc3)o2)cc1` stands 2.26% (inactive); under `COc1ccc(N(C)S(=O)(=O)c2ccc3c(c2)CC(C)N3C(=O)C2CC2)c(OC)c1` (configuration not stated), 3.16% (inactive). For `Cc1ccc(Oc2cc(NC(=O)CCCn3nc(C)c([N+](=O)[O-])c3C)cc([N+](=O)[O-])c2)cc1`, the max response was 6.56% (inactive). The figure for `CCN(CCn1cccn1)Cc1nc(-c2ccc(C(=O)OC)cc2)no1` is -4.94% (inactive).

As to `O=c1[nH]n(-c2ccc([N+](=O)[O-])cc2)c(=O)c2ccccc12`, the max response was -2.65% (inactive).

On to `CS(=O)(=O)N(CC(=O)Nc1ccc(F)cc1)C1CCCCC1`, for which the max response was -2.39% (inactive). For the compound `Cc1cccc(CSc2nc3c(c(=O)n2C)SCC3)c1`, the max response is 8.73% (inactive). Consider `CC(=O)Nc1ccc(S(=O)(=O)N2CCC(C(=O)N[C@@H](Cc3ccccc3)C(=O)O)CC2)cc1`, for which the max response is 10.8% (inactive). `O=C1/C(=C/c2cccs2)CCc2ccccc21`: the max response was 62.8% (active). Take `CN(C)CCCCCN(C)Cc1cc2ccccc2o1`: the max response was -0.524% (inactive). `Cc1ccccc1C(=O)N1CCN(c2ccc(NC(=O)c3cccs3)cc2)CC1`: the max response is -1.82% (inactive). Take `Cc1cccc(C(=O)Nc2ccc3c(c2)C(=O)N(CC(C)C)C3=O)c1`: the max response was 10.4% (inactive). Take `O=C(NCc1cccnc1)C12CC3CC(CC(C3)C1)C2`: the max response is -4.42% (inactive). The figure for `O=C(CSC(=S)N1CCOCC1)c1cc(Br)cc(Br)c1O` is -5.21% (inactive); for `CCN(CC)CCCNC(=O)CCn1nc(-c2ccc(Cl)cc2)ccc1=O` it is -2.58% (inactive). For the compound `c1ccc(-n2nnnc2NC2CCCCCC2)cc1`, the max response is -1.89% (inactive). For `Fc1ccccc1/C=C1\CCCC2=C1Nc1ncnn1C2c1ccccc1F` (configuration not stated), the max response was -5.33% (inactive). As for `Cc1ccc(NC(=O)C2CC2c2ccccc2)cc1` (configuration not stated), the max response was 28.4% (active). With `COc1cc(CO)ccc1OCC(=O)Nc1cccc2ccccc12`, the max response was -2.19% (inactive). The figure for `C=CCn1c(Oc2ccc(C(=O)OC)cc2)nc2c1c(=O)n(C)c(=O)n2C` is -5.23% (inactive); for `Cc1nc2ccc(C(=O)N/N=C/c3ccc(O)cc3)cc2[nH]1` it is 7.31% (inactive); for `CCOC(=O)c1cc(S(=O)(=O)NCCc2ccc(OC)c(OC)c2)cn1C` it is -2.67% (inactive). For `COc1ccc(C2CC(c3ccc([N+](=O)[O-])cc3)=NN2C(C)=O)cc1` (configuration not stated), the max response was 24.5% (active).

Regarding `COc1ccc(NC(=S)NCCNC(C)=O)cc1`, the max response is 0.644% (inactive).

With `Cc1[nH][nH]c(=O)c1N=Nc1ccccc1`, the max response is -2.86% (inactive). `O=C(NCc1ccco1)c1ccc(Cn2c(=O)c3sccc3n(Cc3ccc(F)cc3)c2=O)cc1`: the max response was 0.924% (inactive). With `COc1cccc(/C(C)=N/Nc2ncc(Cl)cc2Cl)c1`, the max response is 41.6% (active). Under `CCOC(=O)C1CCCN(Cc2nc(N)nc(Nc3ccc(C)cc3)n2)C1` (configuration not stated) stands 0.836% (inactive); under `Cn1c(Nc2cccc(Cl)c2)nc2ccccc21`, 33.5% (active); under `COc1ccc(Br)cc1CN(C)CC(=O)Nc1cc(Cl)cc(Cl)c1`, -1.13% (inactive). Regarding `Fc1ccc(-c2ccc(CNCc3ccccn3)o2)cc1Cl`, the max response was 11.4% (inactive). As to `CCOc1ccc(CN2CCNC(=O)C2CC(=O)NCCCC2CCCC2)cc1` (configuration not stated), the max response is 16.3% (inactive). Consider `COc1ccc(CSc2nnnn2-c2ccc(O)cc2)cc1F`, for which the max response was -3.78% (inactive). For `Cc1cccc(NC(=O)Cn2c(=O)n(Cc3ccccc3)c(=O)c3c(C)c(C)sc32)c1`, the max response was -2.17% (inactive). Under `COc1ccc(C(=O)/C=C/c2cccnc2)c(OC)c1` stands 8.73% (inactive); under `O=C(NCc1ccc2c(c1)OCO2)c1ccc(Cl)s1`, 17.6% (active); under `COc1ccc(CN(C(=O)CSc2nnc(-c3ccc(OC)c(OC)c3)o2)c2ccc(F)cc2)cc1`, -0.972% (inactive). The figure for `Cc1ccc2c(C)c(C(=O)N3CCC(N4CCC(C(=O)NC5CC5)CC4)CC3)oc2c1` is 0.384% (inactive); for `Cc1ccc(S(=O)(=O)N2CCN=C2SCc2c(F)cccc2Cl)cc1` it is 0.957% (inactive). As for `Cc1cc(C)nc(-n2nc(C)cc2NC(=O)c2ccc(F)cc2F)n1`, the max response is -3.69% (inactive).

For the compound `COc1ccc(/C=C2\SC(=S)N(CC(=O)NNC(=O)c3ccncc3)C2=O)cc1`, the max response is 5.86% (inactive).

On to `COc1ccc(Br)cc1C(=O)Nc1cccc(C)c1C`, for which the max response is -3.3% (inactive). With `O=C(CN1CCC(NC(=O)C2CC2)CC1)Nc1ccccc1[N+](=O)[O-]`, the max response is 7% (inactive). On to `Nn1c(SCc2ccccc2)nnc1C1CCCCC1`, for which the max response was 38.2% (active).

For the compound `Cc1c(C)c2c(OCC(=O)NCCCO)cc3c(c2oc1=O)CCC(C)(C)O3`, the max response was 0.89% (inactive). With `CC(=O)N1c2ccc(S(=O)(=O)N3CCCC(C(=O)Nc4ccc(C)cc4C)C3)cc2CC1C` (configuration not stated), the max response was -0.234% (inactive). Under `Cc1ccc(C(=O)CNc2ccc(F)cc2)cc1` stands 13.3% (active).
